Compound activity: PubChem BioAssay, National Center for Advancing Translational Sciences (NCATS)
A selection: hits, their analogues and other compounds. The true share with any hit is near 3.3%.
Sm TGR inh: S. mansoni TGR enzyme inhibition; Q962Y6; purified TGR, DTNB reduction, TNB absorbance 405 nm; Potency, µM (top dose mostly 114 µM), inactives show at the highest dose activity change, negative = inhibition, usual class: inhibitors; 360,000 tested, 3% active; AID 485364; note: nearly all actives have a fitted effect of over 60% in size
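Kinetic colorimetric format: TGR-catalysed, NADPH-driven DTNB reduction monitored via TNB absorbance. Enzyme dispensed at 20 nM; compound exposure 15 min at room temperature before reaction start.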
AmpC no deterg: blocks E. coli AmpC beta-lactamase in detergent-free assay. P00811. 330,000 tested, 0.52% active. Potency, µM (top dose mostly 57.1 µM), for the others: top-dose activity change, negative = inhibition, most hits filed as inhibitors. AmpC nitrocefin hydrolysis, absorbance 480 nm, 0.0001% Triton;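 note: plate controls were no compound for no effect and no enzyme for full effect; nearly all actives have a fitted effect of over 20% in size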
Target sequence (P00811 whole entry, looked up): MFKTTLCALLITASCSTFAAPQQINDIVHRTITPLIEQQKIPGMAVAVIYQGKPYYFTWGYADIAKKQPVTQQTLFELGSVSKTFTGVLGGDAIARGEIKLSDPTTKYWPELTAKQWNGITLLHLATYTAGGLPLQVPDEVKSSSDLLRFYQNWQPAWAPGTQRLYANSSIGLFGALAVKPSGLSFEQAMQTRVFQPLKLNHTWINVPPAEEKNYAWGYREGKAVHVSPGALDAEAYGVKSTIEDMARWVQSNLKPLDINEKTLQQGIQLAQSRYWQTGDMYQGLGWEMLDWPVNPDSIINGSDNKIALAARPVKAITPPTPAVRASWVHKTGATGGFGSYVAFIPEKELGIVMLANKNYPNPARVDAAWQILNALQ
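AmpC (5.3 nM in the dispensed reagent) in 20 mM phosphate pH 7.0 with 0.01% (detergent screen) or 0.0001% Triton X-100 was preincubated with compounds for 15 min at room temperature. Nitrocefin was then added from an 800 uM solution, and hydrolysis was followed at 480 nm.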
AmpC inh detg: blocks E. coli AmpC beta-lactamase in detergent assay; P00811; AmpC hydrolysis of nitrocefin, absorbance 480 nm, 0.01% Triton; Potency, µM (titrated, usually from 114 µM), inactives show at the top dose activity change, negative = inhibition, usual class: inhibitors; 370,000 tested, 0.041% active;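 note: 0% = no-compound wells and -100% = no-enzyme wells; nearly all actives have a fitted effect of over 25% in size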
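AmpC (5.3 nM in the dispensed reagent) in 20 mM phosphate pH 7.0 with 0.01% (detergent screen) or 0.0001% Triton X-100 was preincubated with compounds for 15 min at room temperature. Nitrocefin was then added from an 800 uM solution, and hydrolysis was followed at 480 nm.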
* marks the source's active call; other numbers are inactive results; [ ] = dose if it differs, or a comment. Calls come from the whole dose curve; as a rule, active = well fitted curve in the direction sought with a large enough effect; inconclusive = small, poorly fitted or top-dose-only effect, or another doubt; inactive = no such curve, though single readings can be large; an effect the other way counts as inactive or inconclusive. Unless noted, % is set by controls: 0 for no effect and ±100 for the full control effect; potency is the fitted concentration of half-maximal effect.

COc1ccc(/C=C/c2ccccc2)cc1[C@H]1[C@@H]2C=CCC[C@@]2(C)C(=O)N1Cc1ccccc1 was read as Sm TGR inh 28µM*, AmpC no deterg -9% and AmpC inh detg -1%.
Screening CCOc1cc(C2c3c(n[nH]c3C)C(=O)N2c2ccc(Br)cc2)ccc1O (stereo not drawn) returned Sm TGR inh 11µM*, AmpC no deterg -15% and AmpC inh detg 6%.
Oc1c(Br)cc(/C=N/n2c(-c3ccccc3)n[nH]c2=S)c(O)c1Br was read as Sm TGR inh -59%, AmpC no deterg -19% and AmpC inh detg inconclusive.
CCCCN(CC)CCNC(=O)c1cc2c(=O)[nH]c3ccc(C)cc3c2s1 was read as Sm TGR inh -2%, AmpC no deterg -3% and AmpC inh detg 3%.
For Clc1ccccc1CNCCCSc1nnnn1-c1ccccc1 the results were Sm TGR inh 0% and AmpC inh detg 3%.
CCN(C)Cc1c(C(=O)N2CCc3ccccc3C2)nc2ccc(Cl)cn12 was read as Sm TGR inh 35µM*, AmpC no deterg -1% and AmpC inh detg 1%.
For C=C(C)Cc1c(C)c(C#N)c2[nH]c3ccccc3n2c1=O the results were Sm TGR inh -13%, AmpC no deterg -30% and AmpC inh detg -8%.
Screening Nc1c(C(=O)Nc2ccccc2)sc2nc(-c3ccco3)ccc12 returned Sm TGR inh 1µM*, AmpC no deterg -46% and AmpC inh detg -13%.
`COc1cccc(C2=NO[C@@H]3C(=O)N(c4ccc5c(c4)OCCO5)C(=O)[C@H]23)c1OC` gave Sm TGR inh 40µM*, AmpC no deterg -7% and AmpC inh detg -15%.
For Oc1ccc(F)c2cccnc12 the results were Sm TGR inh 11%, AmpC no deterg -5% and AmpC inh detg 1%.
COCCCNc1nc(NCc2ccccc2OC)c2cnn(C)c2n1 was read as Sm TGR inh -15% and AmpC inh detg 1%.
COc1ccc(C2C(C(=O)Nc3ccccc3)=C(C)Nc3c(C(=O)Nc4ccccc4)cnn32)cc1 (stereo not drawn) was read as Sm TGR inh 0% and AmpC inh detg 8%.
`C=C1C(=O)O[C@@H]2[C@H]1[C@@H](OC(=O)/C(C)=C/C)C/C(C)=C\C(=O)/C=C(\C)[C@@H]2O` gave Sm TGR inh 5.6µM*, AmpC no deterg 27% and AmpC inh detg -2%.
CCc1ccccc1NS(=O)(=O)c1ccc2c(c1)CCCN2C(=O)C1CCC1 was read as Sm TGR inh -7% and AmpC inh detg 1%.
Screening CC(=O)c1ccc(NC(=O)c2ccc3nc(-c4ccco4)c(-c4ccco4)nc3c2)cc1 returned Sm TGR inh 0.79µM*, AmpC no deterg -37% and AmpC inh detg -5%.
`CC(=O)N1CCCc2cc(S(=O)(=O)N(C)CC(=O)Nc3cccc(C)c3C)ccc21` gave Sm TGR inh -1% and AmpC inh detg -7%.
Screening CN(C)c1ccc(NC(=O)Cn2c(SCc3ccc(F)cc3)nc3cccnc32)cc1 returned Sm TGR inh -1% and AmpC inh detg 0%.
For CCCCN(C(=O)CC1CCCC1)c1c(N)n(CC(C)C)c(=O)[nH]c1=O the results were Sm TGR inh -2%, AmpC no deterg -17% and AmpC inh detg inconclusive.
Screening Cc1cc(C(C)C)n2c(nc3ccccc32)c1C#N returned Sm TGR inh 8%, AmpC no deterg -13% and AmpC inh detg 7%.
Screening Cc1csc(NC(=O)c2ccco2)n1 returned Sm TGR inh 21%, AmpC no deterg 2% and AmpC inh detg -2%.
`COc1cccc(C2=CC(c3ccc(C)cc3)n3ncnc3N2)c1` (stereo not drawn) gave Sm TGR inh 18µM*, AmpC no deterg -25% and AmpC inh detg inconclusive.
Cc1ccn2c(NC3CCCC3)c(-c3cccs3)nc2c1 was read as Sm TGR inh 20µM*, AmpC no deterg inconclusive and AmpC inh detg -12%.
`O=C(NCc1ccccc1)c1ccc(CS(=O)(=O)c2c(Cl)cccc2Cl)o1` gave Sm TGR inh -4% and AmpC inh detg -15%.
`O=C(C1CCC(Cn2c(=O)c3sccc3n(Cc3cccc(F)c3)c2=O)CC1)N1CCCCC1` (stereo not drawn) gave Sm TGR inh -6% and AmpC inh detg 2%.
Screening COc1ccccc1N1CCN(CCCNC(=O)c2cnn(-c3cccc(Cl)c3)c2C2CCN(C(=O)OC(C)(C)C)CC2)CC1 returned Sm TGR inh 3% and AmpC inh detg 19%.
CC1(OC(=O)CCc2ccccc2)C(=O)C=C2C=C(c3ccc(C#N)cc3)N(C3CCCCC3)C=C2C1=O (stereo not drawn) was read as Sm TGR inh -36%, AmpC no deterg 103% and AmpC inh detg 1%.
For Cc1nc2ccn(Cc3cccs3)c(=O)c2cc1C(=O)N1CCN(c2ccccc2)CC1 the results were Sm TGR inh 7% and AmpC inh detg 18%.
Screening Cc1ccc(NC(=O)c2cc3c(=O)[nH]c4ccccc4c3n2C)cc1F returned Sm TGR inh -1% and AmpC inh detg -2%.
For CN(C)C(=O)c1ccc(NC(=O)c2cc(-c3ccco3)nc3ccccc23)cc1 the results were Sm TGR inh 14%, AmpC no deterg -8% and AmpC inh detg 0%.
For CCCC[C@]12Cc3cc(OC)c(OC)cc3C(O1)C1=C(O2)C(=O)c2ccccc2C1=O the results were Sm TGR inh inconclusive, AmpC no deterg -14%[11.4 µM] and AmpC inh detg inconclusive.
Cc1cc(C(=O)O)ccc1-c1ccc(/C=C2\NC(=O)N(Cc3ccccc3Cl)C2=O)o1 was read as Sm TGR inh 50µM*, AmpC no deterg -27% and AmpC inh detg 4%.
For C#CCOCCOCCOCCNc1nc(N2CCOCC2)nc(N2CCN(C(=O)CCCCCCCCCCNC(=O)[C@H](CO)n3cc(CCCCCN)nn3)CC2)n1 the results were Sm TGR inh -35%, AmpC no deterg 317% and AmpC inh detg inconclusive.
Screening Cc1ccc(C)c(NC(=O)C2CCCN2S(=O)(=O)c2ccc3c(c2)CCCC(=O)N3)c1 (stereo not drawn) returned Sm TGR inh -14% and AmpC inh detg 0%.
CC1=NN(c2ccc(C)cc2)C(=O)/C1=C/c1ccc(-c2cc([N+](=O)[O-])ccc2O)o1 was read as Sm TGR inh inconclusive, AmpC no deterg 16µM* and AmpC inh detg -11%.
`O=[N+]([O-])CC(=Nc1ccc(Cl)cc1)N/N=C\c1oc(O)c2ccccc12` gave Sm TGR inh 13µM*, AmpC no deterg -56% and AmpC inh detg -5%.
Screening NC(=O)N/N=C/c1c(Sc2nnnn2-c2ccccc2)nc2ccccn2c1=O returned Sm TGR inh 4µM*, AmpC no deterg -12% and AmpC inh detg 1%.
Screening Cc1ccc(C(O)(COC(=O)C(C)C)COC(=O)C(C)C)c(O)c1 returned Sm TGR inh 35µM*, AmpC no deterg 9% and AmpC inh detg 7%.
`CCOc1cc(C(Nc2cc(C)ccn2)c2ccc3cccnc3c2O)ccc1OC` (stereo not drawn) gave Sm TGR inh 0.28µM* and AmpC inh detg -7%.
`CCOc1ccc(CNC(=O)c2cccc(NC(=O)N3CCSc4ncccc43)c2)cc1OC` gave Sm TGR inh 1% and AmpC inh detg 24%.
For CCOc1ccccc1NC(=O)c1c(NCc2ccc(C)o2)sc2c1CCCCC2 the results were Sm TGR inh 8.9µM* and AmpC inh detg -1%.
